esBAF inh: inhibitors of esBAF chromatin remodeling in mouse ES cells. Bmi1-luciferase knock-in reporter, 24 h; 100% = twice the neutral-well signal. AID 602393. 350,000 tested, 2% active. reporter increase, % at 12.5 µM; in the data active = activation above about 40%; inconclusive = no clear call, values can overlap the other calls;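 also: 0% = median of the plate's neutral control wells and 100% = double that signal; a rise in the Bmi1 reporter signal indicates esBAF inhibition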
Wnt bcat act: activators of Wnt/beta-catenin signaling. 300,000 tested, 1.2% active. activation, % at 9.35 µM. Wnt/beta-catenin reporter cell assay, activator, plate reader; in the data active = activation above about 30%, passing the limit was not always enough; inconclusive = no clear call, values can overlap the other calls;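 also: 0% = neutral control wells and 100% = positive control wells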
AHR activator: activators of human aryl hydrocarbon receptor; P35869; AHR-responsive luciferase reporter cells, luminescence; activation, % at 5 µM; 320,000 tested, 2.5% active; AID 2796; in the data active = activation above about 47%;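 also: 0% = vehicle wells and 100% = reference agonist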
Target sequence (P35869 whole entry, looked up): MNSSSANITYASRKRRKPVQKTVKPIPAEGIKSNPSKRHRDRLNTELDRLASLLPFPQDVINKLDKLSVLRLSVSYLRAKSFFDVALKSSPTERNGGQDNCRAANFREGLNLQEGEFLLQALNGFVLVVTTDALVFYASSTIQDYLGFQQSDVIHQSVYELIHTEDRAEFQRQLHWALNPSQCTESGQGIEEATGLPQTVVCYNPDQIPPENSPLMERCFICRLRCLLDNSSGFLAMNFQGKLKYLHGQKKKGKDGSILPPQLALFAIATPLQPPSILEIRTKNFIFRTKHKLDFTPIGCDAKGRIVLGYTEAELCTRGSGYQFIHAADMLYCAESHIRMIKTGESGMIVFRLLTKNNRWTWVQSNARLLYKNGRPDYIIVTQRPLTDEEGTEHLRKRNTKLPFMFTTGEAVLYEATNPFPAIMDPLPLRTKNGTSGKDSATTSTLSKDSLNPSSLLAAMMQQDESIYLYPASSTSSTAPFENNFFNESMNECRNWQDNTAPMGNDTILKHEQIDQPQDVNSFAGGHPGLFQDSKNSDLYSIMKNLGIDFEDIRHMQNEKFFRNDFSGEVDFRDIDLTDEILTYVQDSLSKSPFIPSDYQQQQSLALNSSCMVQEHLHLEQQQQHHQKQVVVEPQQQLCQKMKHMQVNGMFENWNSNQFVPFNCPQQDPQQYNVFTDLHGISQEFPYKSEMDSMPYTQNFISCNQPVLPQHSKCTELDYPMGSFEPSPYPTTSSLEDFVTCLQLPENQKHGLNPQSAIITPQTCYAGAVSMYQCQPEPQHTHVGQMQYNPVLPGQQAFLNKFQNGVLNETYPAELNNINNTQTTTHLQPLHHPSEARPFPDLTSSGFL
FXN GAA850 act: activators of GAA850 frataxin (FXN) promoter. HEK293 lucGAA850 FXN promoter luciferase reporter, 24 h; percent of 10 µM SAHA response. activation, % at 6 µM. 360,000 tested, 0.56% active. AID 540364;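 active = activation above the average of all compounds screened plus 3 SD, cutoff fixed separately per campaign, cut at about 7.5% in these data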;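 also: 0% = DMSO wells and 100% = 10 µM SAHA wells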
MITF TRPM1 HTS: increases MITF-driven TRPM1 promoter luciferase signal | activation, % at 12.5 µM | SK-MEL-5 TRPM1-promoter luciferase, 24 h; % of positive control, neutral wells = 0 | 300,000 tested, 0.75% active | AID 588334;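 active = mean activation of at least 80% with every replicate also reaching 80%; inconclusive = mean reaches 80% but some replicate falls short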;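 also: 0% = neutral control wells and 100% = parthenolide positive control wells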
The depositor's hits bear a star; ? = inconclusive; . = not tested or not shown. In the library only some 4.2% were active in any assay of this set; here they are far more common.

SMILES	esBAF inh	Wnt bcat act	AHR activator	FXN GAA850 act	MITF TRPM1 HTS
CSc1ncccc1C(=O)OCC(=O)c1cc(C)n(C)c1C	25	53*	0	5	92*
CC(C)Oc1ccccc1C1Nc2ccccc2C(=O)N1c1ccc2c(c1)OCCO2 (stereo unspecified)	-28	.	6	-1	25
COCCNC(=O)C[C@H]1C[C@H]2c3cc(NC(=O)Nc4ccc(C(F)(F)F)cc4)ccc3O[C@H]2[C@@H](CO)O1	0	.	.	.	.
COCC#Cc1cnc2c(c1)C(=O)N([C@@H](C)CO)C[C@H](C)[C@H](CN(C)S(=O)(=O)c1ccccc1)O2	2	.	.	.	.
O=C(Nc1ccccc1)Nc1cccc(Cl)c1	52*	.	5	2	55
O=C(COc1cc(Cl)ccc1Cl)Nc1ccc2c(c1)CCC2	.	6	1	2	28
NC(=O)[C@H]1CC2(CC(c3cccc(NC(=O)c4ccccc4)c3)=NO2)CN1C(=O)[C@H]1CCC(=O)N1 (stereo partly specified)	0	53*	-1	0	-5
CCCNC(=O)Nc1ccc2c(c1)C(=O)N(C)C[C@H](OC)[C@H](C)CN(Cc1ccccn1)[C@@H](C)CO2	2	.	.	.	.
O=C1C(=O)c2c(C(=O)c3ccccc3)coc2-c2ccccc21	67*	27	52*	-4	29
O=C(CSc1nc2ccccc2c(=O)n1NC(=O)c1ccccc1)c1ccc(Cl)cc1	-8	32*	-1	3	42
N#C/C(=C(/O)c1cc2ccccc2o1)c1nc2ccccc2s1	31	22	6	5	34
CC1CCN(C(=O)COC(=O)c2cccs2)CC1	65*	-3	-2	2	41
Cc1ccc2occ(/C=N/O)c(=O)c2c1	11	.	18	1	10
C[C@@H]1CN([C@@H](C)CO)C(=O)c2cc(C3=CCCC3)cnc2O[C@@H]1CN(C)C(=O)c1ccncc1	-1	.	.	.	.
Fc1ccc(-c2cnc(-c3cccs3)o2)cc1	-12	34*	0	6	54
O=[N+]([O-])c1cc(-c2cnc3ccccc3n2)ccc1Oc1ccc(Cl)cc1	.	10	50*	1	24
Fc1cccc(-c2cc3nc4c(c(N5CCC6(CC5)OCCO6)n3n2)CCCC4)c1	52*	.	3	-4	45
CCCCOc1ncnc2c1[nH]c1ccc(OCC)cc12	13	.	45	1	28
Cc1cc(O)c(-c2cc(C(=O)Nc3cccnc3)[nH]n2)cc1C	56	40*	7	6	138*
O=C(COc1ccccc1Cl)Nc1ccc2c(c1)OCCO2	49*	.	-3	4	54
C=CCOC(=O)c1ccc(N2CCN(c3ccccc3)CC2)nc1	26	5	1	7	45
Cc1cccc(CC(C)NC(=O)c2cc(COc3ccc(C)c(C)c3)on2)n1 (stereo unspecified)	.	15	44	7	13
Cc1ccc(Sc2c([N+](=O)[O-])c(=O)n(C)c3ccccc23)cc1	-1	32*	6	2	.
Cc1c(=O)n(OCc2ccc(Cl)cc2)c2ccccc2[n+]1[O-]	.	-3	59*	1	-14
COc1cc(O)c(C(=O)/C=C/c2ccccc2)c(OC)c1	53*	-2	-1	0	.
SMILES	esBAF inh	Wnt bcat act	AHR activator	FXN GAA850 act	MITF TRPM1 HTS
O=C(Nc1nnc(CCc2ccccc2)s1)c1cccs1	46*	.	18	4	26
C[C@H](CO)N1C[C@H](C)[C@@H](CN(C)C(=O)C2CCC2)Oc2cc(C#CCN(C)C)ccc2S1(=O)=O	1	.	.	.	.
CC(=O)c1ccc(OCc2cc(=O)n3ccsc3n2)cc1	.	11	1	4	48
Cc1cccc(/C=C/C(=O)c2ccc(N3CCOCC3)cc2)c1	.	-3	-4	.	.
O=C(CCN1CCCCC1)NCC[C@@H]1CC[C@H](NS(=O)(=O)c2cccc(F)c2)[C@@H](CO)O1	1	.	.	.	.
Cc1ccccc1NC(=O)c1c(F)c(F)c(F)c(F)c1F	-3	.	-2	-1	-10
O=C(C[C@H]1CC[C@H]2[C@@H](COC[C@@H](O)CN2C(=O)Nc2ccc(Cl)cc2)O1)NCC1CCCCC1	18	.	.	.	.
c1ccc(Nc2cc(Nc3ccccc3)[nH]n2)cc1	8	-2	70*	6	21
Cc1ccc(Cn2nc(-c3ccccc3)nc2-c2ccccc2)cc1	36	55*	4	4	63
COc1cc(N2CCCC2)c(OC)cc1/C=C1/NC(=S)NC1=O	.	-4	66*	1	-1
COc1ccccc1OCCNC(=O)CNC(=O)c1ccc(Cl)c(Cl)c1	.	-7	6	2	-19
COc1ccc(C(=O)c2ccc(Br)cc2)cc1	55*	-5	4	6	52
COC(=O)c1ccc2c(=O)n(CC3CCCO3)c(SCC(=O)Nc3ccccc3Cl)nc2c1 (stereo unspecified)	50*	.	-1	-1	.
COC(=O)c1oc2ccc(Br)cc2c1-n1cccc1	0	.	-1	0	-3
O=C(Nc1ccc2c(c1)[C@H]1C[C@H](CC(=O)N3CCCCC3)O[C@H](CO)[C@H]1O2)C1CCC1	-3	.	.	.	.
O=C(Nc1ccsc1C(=O)O)c1ccccc1	3	5	5	2	14
COc1cc(N2CCCC2)ccc1[N+](=O)[O-]	.	.	3	1	-5
Cc1cc(CNC(=O)c2cccc(OC3CCN(S(=O)(=O)N(C)C)CC3)c2)on1	71*	2	7	2	36
C[C@@H]1CN([C@@H](C)CO)S(=O)(=O)c2ccc(C3=CCCC3)cc2O[C@H]1CN(C)C(=O)CN(C)C	-3	.	.	.	.
O=C(CSc1nnc(-c2ccncc2)o1)Nc1cccc(F)c1	56*	23	8	2	63
CC(C)c1cc(C(=O)NC2CCCCC2)no1	9	.	8	3	63
COC(=O)C(Cc1c[nH]c2ccccc12)NC(=O)c1ccc2nc[nH]c2c1 (stereo unspecified)	77*	36*	.	6	39
Nc1cccnc1Sc1cc(Cl)c(Cl)cc1Cl	1	.	59*	0	.
O=C(Nc1ccc2c(c1)oc1ccccc12)C1CC1	59*	0	74*	1	.
C[C@@H]1CCCCO[C@@H](CN(C)CC2CCCCC2)[C@H](C)CN([C@@H](C)CO)C(=O)c2cc(NC(=O)Nc3ccccc3)ccc2O1	5	.	.	.	.
SMILES	esBAF inh	Wnt bcat act	AHR activator	FXN GAA850 act	MITF TRPM1 HTS
O=C(CSc1nnc(-c2cccnc2)o1)Nc1cccc(F)c1	61*	-4	1	4	72
O=C(NC(=S)NC1CCS(=O)(=O)C1)c1ccccc1 (stereo unspecified)	.	0	4	-1	-3
COc1ccccc1CNC(=O)C[C@H]1CC[C@H]2[C@@H](COC[C@@H](O)CN2C(=O)Nc2ccc(F)cc2)O1	0	.	.	.	.
COc1ccc(/C=N/Nc2cc(N3CCCC3)nc(N3CCCC3)n2)cc1	-25	0	68*	1	7
O=C(C[C@H]1CC[C@@H]2[C@H](COC[C@@H](O)CN2CC2CCOCC2)O1)N1CCOCC1	1	.	.	.	.
CC(C)(C)n1cnc2cc(NCc3ccccc3O)ccc21	21	13	5	2	51
Cc1ccc(-c2nnc(/C=C/c3ccccc3)o2)cc1	.	19	8	5	37
